# Source: PubChem (National Center for Advancing Translational Sciences (NCATS))
# RORgamma inh: inhibitors of mouse ROR gamma transcriptional activity | Potency, µM (series often up to 53.6 µM), inactives show at the highest dose activity change, negative = inhibition, hits mostly inhibitors | AID 2551 | P51450 | 5.4% of 310,000 active | Drosophila S2 Gal4-RORgamma UAS-luciferase reporter, 20 h; further: potency means the concentration at half of the fitted maximal effect; on the % scale 0 is the no-effect control and ±100 the full control effect; nearly all actives have a fitted effect of over 60% in size
# Target sequence (P51450 whole entry, looked up, the tested form may be a part): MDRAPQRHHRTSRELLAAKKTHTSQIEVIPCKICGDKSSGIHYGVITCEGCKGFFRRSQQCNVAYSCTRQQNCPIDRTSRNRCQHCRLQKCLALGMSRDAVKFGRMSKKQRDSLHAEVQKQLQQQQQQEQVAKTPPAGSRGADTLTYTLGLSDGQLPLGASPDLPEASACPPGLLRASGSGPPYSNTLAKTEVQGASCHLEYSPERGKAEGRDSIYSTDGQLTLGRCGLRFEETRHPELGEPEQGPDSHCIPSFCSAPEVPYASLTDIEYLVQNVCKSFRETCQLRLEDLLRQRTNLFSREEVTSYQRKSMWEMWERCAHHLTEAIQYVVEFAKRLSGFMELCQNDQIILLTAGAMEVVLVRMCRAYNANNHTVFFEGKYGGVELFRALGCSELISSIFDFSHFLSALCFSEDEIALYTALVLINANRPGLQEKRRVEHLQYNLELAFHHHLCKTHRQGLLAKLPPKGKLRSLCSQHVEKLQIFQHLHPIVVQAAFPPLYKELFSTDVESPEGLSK
#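 Schneider cells (Drosophila), stable Gal4 DBD–ROR gamma + UAS-luc; 1 hr cmpd preincubation; Cu2+ induction 700 uM final; 20 hr ambient; luminescence.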
# MCF10A rereplic: induces DNA re-replication in MCF 10a normal breast cells. MCF 10A DNA re-replication, Hoechst nuclear intensity, 48 h. Potency, µM (highest dose often 46.1 µM), for inactives: top-dose activity, positive = re-replication, usual class: activators. 2.9% of 350,000 active. AID 624296; further: potency means the concentration at half of the fitted maximal effect; % of control where 0% means no effect; nearly all actives have a fitted effect of over 50% in size
# Chronic BCR inh: blocks chronic active B-cell receptor signaling; 0.05% of 340,000 active; AID 493014; Potency, µM (series often up to 46.1 µM), for inactives: at the highest dose activity change, negative = inhibition, most hits filed as inhibitors; ABC-DLBCL IkBa-CBG/CBR reporter, luminescence ratio, 4 h; active means well fitted inhibition curve with a large enough effect in the signal ratio, with a control signal flat, not every such curve was filed as active; inconclusive means small, poorly fitted or top-dose-only effect, or effect the other way, or a change in a side signal; the % refers to the signal ratio;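 further: potency means the concentration at half of the fitted maximal effect; plate controls were basal doxycycline-induced cells for no effect and cells given 10 µM MG132 for full effect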
#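 TMD8 ABC-DLBCL cells carrying doxycycline-inducible green luciferase fused to IkappaBalpha plus unfused red luciferase were exposed to compounds (up to 46 uM) for 4 hrs at 37C. Activity came from the overlap-corrected green/red luminescence ratio.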
# SW480 rereplic: DNA re-replication induction in SW480 cells; SW480 DNA re-replication, Hoechst DNA content imaging, 48 h; 1.8% of 340,000 active; Potency, µM (titrated, usually from 46.1 µM), inactives show at the top dose re-replication activation, usual class: activators; further: potency means the concentration at half of the fitted maximal effect; % of control where 0% means no effect; nearly all actives have a fitted effect of over 55% in size
#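 Compounds, transferred as 23 nL by pin tool, were incubated with cells for 48 hr; DNA content per nucleus was then quantified by Hoechst staining and fluorescence plate imaging.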
# VP16 counter: Gal4-VP16 reporter inhibition counter-screen. Potency, µM (doses to about 53.6 µM), inactives show at the top dose activity, negative = inhibition, most hits filed as inhibitors. 3.5% of 310,000 active. Drosophila S2 Gal4-VP16 UAS-luciferase, luminescence, 20 h;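 further: Gal4-VP16 expression switched on by copper sulfate through the metallothionein promoter; potency means the concentration at half of the fitted maximal effect; on the % scale 0 is the no-effect control and ±100 the full control effect; nearly all actives have a fitted effect of over 50% in size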
# Giardia killer: kills Giardia lamblia; Giardia lamblia trophozoite viability; activity change, % at 7.66 µM, hits read low; 0.15% of 340,000 active; AID 540267; in the data active means activity change below about -80%; inconclusive means between about -30% and that limit;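 further: parasites exposed to compound for two days anaerobically before the ATP read; on the % scale 0 is the no-effect control and ±100 the full control effect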
#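 Giardia lamblia trophozoites (100 cells/well) were incubated with compounds for 48 h at 37 deg C under anaerobic conditions. Viability was read as ATP content by one-step luminescence after 15-30 min at room temperature.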
# * hit, by the source's call; u = inconclusive; x = no result shown; [ ] = remark or other dose. Only some compounds are listed: those with a hit (about 8.3% of all), similar ones and a draw of the others. Unless noted, the call rests on the fitted dose curve; in most records, active means well fitted curve in the direction sought with a large enough effect; inconclusive means small, poorly fitted or top-dose-only effect, or another doubt; inactive means no such curve, though single readings can be large; an effect the other way counts as inactive or inconclusive.
SMILES,RORgamma inh,MCF10A rereplic,Chronic BCR inh,SW480 rereplic,VP16 counter,Giardia killer
CCCc1nn(-c2ccccc2)c2c1C(c1cccs1)C(C#N)=C(N)O2 (stereo not drawn),13µM*,-7%,-4%,-8%,1%,-3
COc1cc(OC)cc(-c2nnc(NC(=O)CCS(=O)(=O)c3ccccc3)o2)c1,x,u,-7%,u,x,4
C/C=C1\COC(C(=O)NCCOCCO)(C(F)(F)F)C=C1C=C1CCCCC1 (stereo not drawn),u,x,x,x,u,15
CC(NC(=O)Nc1ccc(F)cc1)c1ccc2c(c1)OCO2 (stereo not drawn),-3%,-23%,1%,0%,u,-15
COc1ccc(/C=C2\CCCC(C(=O)C(F)(F)F)=C2O)cc1OC,-1%,x,u,x,-6%,x
O=[N+]([O-])c1ccc(S(=O)(=O)c2cccc(C(F)(F)F)c2)nc1,x,5.2µM*,x,4.1µM*,x,0
O=C(c1ccc(CSc2nc3ccncc3[nH]2)cc1)N1CCN(c2cccc(Cl)c2)CC1,u,u,u,21%,11µM*,0
COc1ccc2c(c1)CCC/C2=N\Nc1nc(C(=O)NN)cs1,3.5µM*,-19%,u,-14%,13µM*,6
CC1CCCN(C(=S)SCC(=O)c2cc(Br)cc(Br)c2O)C1 (stereo not drawn),u,u,1%,24%,7%,-2
Cc1ccc(-n2ncc3c(NNC(=O)c4cccs4)ncnc32)cc1,1.3µM*,-7%,18%,-2%,10µM*,-15
CCCOc1ccc(OCCOCCN2CCc3ccccc3C2)cc1,25%,29%,6%,0%,0%,-1
Cc1ccc(S(=O)(=O)c2c(C)nn(C(C)(C)C)c2OC(=O)c2ccco2)cc1,-39%,13µM*,u,-1%,u,-8
COc1ccc(OC)c(/C(O)=C/C(=O)C(=O)Nc2cc(C)cc(C)c2)c1,2.5µM*,6%,u,u,18µM*,-2
O=C(Nc1ncc(Cc2ccc(C(F)(F)F)cc2)s1)c1ccc(-c2cccc([N+](=O)[O-])c2)o1,5.6µM*,u,-2%,x,7.1µM*,-1
COc1cc(NC(=O)c2ccc(Br)o2)c(C(=O)O)cc1OC,13%,1%,1%,0%,-3%,-11
CC(OC(=O)CCc1ccccc1)C(=O)Nc1ccc(Cl)cn1 (stereo not drawn),x,0%,13%,-4%,x,14
CCOC(=O)C(=COC(=O)c1ccccc1)NC(=O)Cc1ccccc1,x,-1%,x,10%,x,-19
Cc1ccc(OCCN2C(=O)C(=O)c3cc(C)ccc32)cc1,40%,7.3µM*,u,13µM*,-7%,8
O=C(c1ccc(Cl)c(Cl)c1)N1CCC(=O)N(C(COCc2cccc(Cl)c2)Cc2ccccc2)CC1 (stereo not drawn),u,23µM*,u,u,-12%,9
COCCN(C(=O)COC(=O)CSc1ccc2ccccc2c1)c1c(N)n(Cc2ccccc2)c(=O)[nH]c1=O,x,6%,u,-6%,x,1
COc1ccccc1NC(=O)c1nc[nH]c1C(=O)Nc1ccccc1OC,2µM*,7%,u,7%,u,-11
Cc1ccccc1C(=O)NC(=S)NCc1cccnc1,-37%,-6%,4%,-5%,-19%,-1
COC(=O)CC1C(=O)NCCN1C(=S)NC(=O)c1sc2ccccc2c1Cl (stereo not drawn),0.63µM*,0%,4%,3%,7.1µM*,-9
C/C(=N\NC(=O)COc1ccccc1)c1ccc(O)cc1,-1%,0%,2%,-11%,-21%,11
CC(=O)Nc1ccc(NC(=O)c2ccnn2C)cc1,x,1%,x,4%,x,18
SMILES,RORgamma inh,MCF10A rereplic,Chronic BCR inh,SW480 rereplic,VP16 counter,Giardia killer
Cc1ccc(NC2Sc3ccccc3NC2=O)cc1 (stereo not drawn),11µM*,1%,u,-1%,u,-17
COc1ccc(/C=C/C(=O)NC(=S)N2CCOCC2)cc1,4µM*,0%,-28%,-8%,u,15
CCOC(=O)c1c(CCl)nc2ccccc2c1-c1ccccc1,-16%,u,u,u,-1%,-3
Cc1[nH]n(C(N)=S)c(=O)c1N=Nc1ccc([N+](=O)[O-])cc1Cl,0.71µM*,u,u,1%,3.5µM*,-19
O=C(COc1ccc(C(=O)NCc2cccnc2)cc1)Nc1cccc(C(F)(F)F)c1,x,u,-4%,-2%,x,19
O=C(Nc1cccc(O)c1)c1cc(-c2ccccc2Cl)on1,0.22µM*,15%,u,2%,1.3µM*,u
Cc1cccc(NC(=O)C2CCN(S(=O)(=O)c3cccc4nsnc34)CC2)c1,25%,0%,-11%,-10%,-6%,0
CC(=O)c1ccccc1NC(=O)COC(=O)/C(=C/c1ccccc1)n1nnnc1C,u,u,u,u,-27%,7
C=CCOc1c(Br)cc(/C=C2\SC(=Nc3ccccc3)NC2=O)cc1OC,u,u,9%,19%,-29%,10
O=C(NCc1ccco1)c1ccc([N+](=O)[O-])o1,5µM*,u,1%,u,2%,-81*
CC(=O)NC(c1cc(F)c2cccnc2c1O)C1CC1 (stereo not drawn),x,u,u,u,x,-20
CCCc1ncc(CN2CCCC(C(=O)Nc3ccc(-c4cccc(OC)c4)cc3)C2)cn1 (stereo not drawn),2%,11%,u,u,-4%,-3
c1ccc(-c2n[nH]c3c2CCC3)cc1,13µM*,-4%,-3%,-10%,-21%,-9
COc1ccc(Cl)cc1C(=O)NNC(=S)NC1CCCCC1,0.25µM*,0%,1%,-37%,u,10
CCCCC(CC)C(=O)Oc1ccc(O)c(C(C)(C)C)c1 (stereo not drawn),4%,4.1µM*,1%,9%,3%[10 µM],25
